Inconclusive results are not listed. Active and inactive are the calls of the source. Unless noted, calls come from the whole dose curve; as a rule, active = well fitted curve in the direction sought with a large enough effect; inconclusive = small, poorly fitted or top-dose-only effect, or another doubt; inactive = no such curve, though single readings can be large; an effect the other way counts as inactive or inconclusive.
Experiments:
[1] = molecular target: Mitogen-activated protein kinase 10 (Mus musculus) (UniProt Q61831); test: JNK3 AlphaScreen Assay (AID 530; active = well fitted curve in either direction with a large enough effect, not every such curve was filed as active;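 note: kinase came from lysate of stimulated human HepG2 cells; signal reports phosphorylation of biotinylated GST-cJun 1-79 at Ser73 with 10 µM ATP; % is set by controls: 0 for no effect and ±100 for the full control effect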)
Procedure, shortened: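 qHTS format: compounds tested as titrations against IL-1beta/TNF-alpha-activated HepG2 lysate JNK3 with biotin-GST-cJun substrate and 10 uM ATP at room temperature. Loss of anti-phospho-cJun AlphaScreen signal indicates inhibition.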

[2] = Cell Viability - HUV-EC-C (AID 542); note: % is set by controls: 0 for no effect and ±100 for the full control effect; nearly all actives have a fitted effect of over 35% in size
Procedure, shortened: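 HUV-EC-C normal human vascular endothelial cells, 1000 cells/well, pre-incubated 5 hr at 37 °C, then exposed to compounds for 40 hr at 37 °C in complete medium. Viability measured as intracellular ATP by CellTiter-Glo luminescence; AC50 from Hill fits.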

[3] = Cell Viability - H-4-II-E (AID 543); note: % is set by controls: 0 for no effect and ±100 for the full control effect; nearly all actives have a fitted effect of over 35% in size
Procedure, shortened: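 Rat hepatoma H-4-II-E cells (1500/well) were plated, incubated 5 hr at 37 °C, then exposed to compounds for 40 hr at 37 °C. Cellular ATP was read by CellTiter-Glo luminescence; AC50 came from Hill-equation fits of concentration-response data.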

[4] = Cell Viability - Renal Proximal Tubule (AID 545);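 note: 0% = DMSO only and -100% = 100 µM tamoxifen; nearly all actives have a fitted effect of over 40% in size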
Procedure, shortened: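 Rat renal proximal tubule primary cells, 1000/well, exposed to compounds for 40 hr at 37 °C in complete medium; cellular ATP read by CellTiter-Glo luminescence. AC50 from concentration-response fitted with standard Hill equation.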

[5] = Cell Viability - Mesenchymal (AID 546);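 note: cells exposed to compound for 40 hours before reading; 0% = DMSO only and -100% = 100 µM tamoxifen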
Procedure, shortened: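 Human kidney mesenchymal cells from normal renal glomeruli, 1000 cells/well, rested 5 hr at 37 °C, then treated 40 hr at 37 °C in complete medium. Cellular ATP read by CellTiter-Glo luminescence; AC50 from Hill-equation fits.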

[6] = Cellular Toxicity (caspase-3) HUV-EC-C (AID 656);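 note: 0% = DMSO basal and 100% = 100 µM tamoxifen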
Procedure, shortened: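 HUV-EC-C cells (1000/well) in complete medium, compound-treated 16 h at 37 °C; caspase-3/7 activity read by Caspase-Glo 3/7 luminescence. Normalized to DMSO (basal) and 100 uM tamoxifen (100%); AC50 from Hill-equation concentration-response fits.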

[7] = Cellular Toxicity (caspase-3) SHSY5Y (AID 657)
Procedure, shortened: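 SH-SY5Y human neuroblastoma cells, 1500/well, exposed to compound for 16 hours at 37 °C in complete medium. Caspase-3/7 activity read by Caspase-Glo luminescence after 1 hr at room temperature, normalized to DMSO and 10 uM staurosporine; AC50 from Hill fit.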

[8] = Cellular Toxicity (caspase-3) MRC-5 (AID 659);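 note: 0% = DMSO basal and 100% = 10 µM staurosporine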
Procedure, shortened: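 MRC-5 human normal lung fibroblasts, 1500 cells/well, treated 16 h at 37 °C in complete medium. Caspase 3/7 measured by Caspase-Glo luminescence after 1 h at room temperature. Normalized to DMSO and 10 uM staurosporine; AC50 from Hill fit.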

[9] = Cellular Toxicity (caspase-3) Mesangial (AID 660)
Procedure, shortened: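 Human renal glomerular mesangial cells (1000/well) were treated with compounds for 16 h at 37 °C in complete medium, then caspase 3/7 activity was read by Caspase-Glo luminescence. Data were normalized to DMSO and 100 uM tamoxifen; AC50 from Hill fits.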

[10] = Cellular Toxicity (caspase-3) SK-N-SH (AID 661);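 note: 0% = DMSO basal and 100% = 10 µM staurosporine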
Procedure, shortened: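 SK-N-SH human neuroblastoma cells (1500/well) were treated with compounds for 16 hr at 37 °C in complete medium; caspase 3/7 activity was read by Caspase-Glo luminescence. AC50 came from Hill fits of data normalized to DMSO and 10 uM staurosporine.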

[11] = Cellular Toxicity (caspase-3) H-4-II-E (AID 663);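 note: cells exposed to compound for 16 hr before readout; 0% = DMSO basal and 100% = 100 µM tamoxifen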
Procedure, shortened: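 Rat hepatoma H-4-II-E cells (1500/well) plated 5 hr, then exposed to compound titrations for 16 hr at 37 °C. Caspase-Glo 3/7 luminescence read after 20 min at RT; data normalized to DMSO and 100 uM tamoxifen, AC50 from Hill fits.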

[12] = Cellular Toxicity (caspase-3) Hek293 (AID 664);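 note: cells exposed to compound for 16 h at 37 °C before readout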
Procedure, shortened: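 HEK293 cells were exposed to compounds in complete medium for 16 hr at 37 °C, then caspase-3/7 activity was read by Caspase-Glo 3/7 luminescence after 20 min at room temperature. Data normalized to DMSO and 100 uM tamoxifen; AC50 from Hill fits.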

[13] = Cellular Toxicity (caspase-3) N2a (AID 665);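 note: compound exposure lasted 16 h at 37 °C before readout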
Procedure, shortened: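 Mouse N2a neuroblastoma cells (1500/well) were treated with compounds for 16 h at 37 °C, then caspase-3/7 activity was read by Caspase-Glo luminescence after 1 h at room temperature. Data were normalized to DMSO and 10 uM staurosporine; AC50 from Hill fits.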

[14] = Cellular Toxicity (caspase-3) NIH 3T3 (AID 666);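 note: caspase signal read after 16 h compound exposure; 0% = DMSO basal and 100% = 100 µM tamoxifen stimulation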
Procedure, shortened: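 Mouse NIH 3T3 fibroblasts (1000 cells/well) were treated with compound for 16 hr at 37°C in complete medium; caspase-3/7 activity was read by Caspase-Glo luminescence. Normalized to DMSO and 100 uM tamoxifen; AC50 from Hill fits.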

[15] = Cell Viability - N2a (AID 540); details: N2a mouse neuroblastoma cell viability; activity change, negative = cytotoxicity: at 92.2 µM (top of the series);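 note: plate controls were DMSO alone for no effect and tamoxifen control for full effect; nearly all actives have a fitted effect of over 45% in size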
Procedure, shortened: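 Mouse neuroblastoma N2a cells (1500/well) were preincubated 5 hr at 37 °C, then exposed to compounds for 40 hr at 37 °C in complete medium. Viability was read as intracellular ATP by CellTiter-Glo luminescence; AC50 from Hill fits.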

[16] = Cell Viability - SH-SY5Y (AID 544);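 note: 0% = DMSO alone and -100% = 100 µM tamoxifen; nearly all actives have a fitted effect of over 55% in size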
Procedure, shortened: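 Human neuroblastoma SH-SY5Y cells (1500/well) in complete medium were exposed to compounds for 40 hr at 37 °C; intracellular ATP was then quantified by CellTiter-Glo luminescence after 20 min at room temperature. AC50 came from Hill-equation concentration-response fits.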

[17] = Cellular Toxicity (caspase-3) Jurkat (AID 655);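 note: cells exposed to compound for 16 h at 37 °C before reading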
Procedure, shortened: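 Jurkat cells (5000/well) in complete medium exposed 16 h at 37 C; caspase-3/7 activity read by Caspase-Glo luminescence after 20 min at room temperature. Normalized to DMSO and 100 uM tamoxifen; AC50 from Hill fits.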

Nc1ccc(Cl)cc1N
inactive: outcome [1] | Potency [2] | Potency [3] | Potency [4] | Potency [5] | outcome [6] | outcome [7] | outcome [8] | outcome [9] | outcome [10] | outcome [11] | outcome [12] | outcome [13] | outcome [14]

CCCCC(CC)COC(=O)c1ccccc1C(=O)OCC(CC)CCCC (stereo not drawn)
inactive: activity change, negative = cytotoxicity [15] -29.3% | Potency [2] | Potency [3] | Potency [16] | Potency [4] | Potency [5] | outcome [17] | outcome [6] | outcome [7] | outcome [8] | outcome [9] | outcome [10] | outcome [11] | outcome [12] | outcome [13] | outcome [14]

COC(C)(C)CCCC(C)C/C=C/C(C)=C/C(=O)OC(C)C (stereo not drawn)
inactive: outcome [1] | activity change, negative = cytotoxicity [15] -12% | Potency [2] | Potency [3] | Potency [16] | Potency [4] | Potency [5] | outcome [17] | outcome [6] | outcome [7] | outcome [8] | outcome [9] | outcome [10] | outcome [11] | outcome [12] | outcome [13] | outcome [14]

O=C(O)COc1ccccc1
inactive: outcome [1] | activity change, negative = cytotoxicity [15] -9.54% | Potency [2] | Potency [3] | Potency [16] | Potency [4] | Potency [5] | outcome [17] | outcome [6] | outcome [7] | outcome [8] | outcome [9] | outcome [10] | outcome [11] | outcome [12] | outcome [13] | outcome [14]

O=[N+]([O-])c1c(Cl)c(Cl)cc(Cl)c1Cl
inactive: outcome [1] | activity change, negative = cytotoxicity [15] 3.06% | Potency [2] | Potency [3] | Potency [16] | Potency [4] | Potency [5] | outcome [17] | outcome [6] | outcome [7] | outcome [8] | outcome [9] | outcome [10] | outcome [11] | outcome [12] | outcome [13] | outcome [14]

C=CC(=O)NCNC(=O)C=C
inactive: outcome [1] | activity change, negative = cytotoxicity [15] 2.37% | Potency [2] | Potency [3] | Potency [16] | Potency [4] | Potency [5] | outcome [17] | outcome [6] | outcome [7] | outcome [8] | outcome [9] | outcome [10] | outcome [11] | outcome [12] | outcome [13] | outcome [14]

CN(C)[C@@H]1C(=O)C(C(N)=O)=C(O)[C@@]2(O)C(=O)C3=C(O)c4c(O)cccc4[C@@](C)(O)[C@H]3[C@H](O)[C@@H]12
inactive: outcome [1] | activity change, negative = cytotoxicity [15] 0.531% | Potency [2] | Potency [3] | Potency [16] | Potency [4] | Potency [5] | outcome [17] | outcome [6] | outcome [7] | outcome [8] | outcome [9] | outcome [10] | outcome [11] | outcome [12] | outcome [13] | outcome [14]

Nc1ccc([N+](=O)[O-])cc1
inactive: outcome [1] | activity change, negative = cytotoxicity [15] 0.412% | Potency [2] | Potency [3] | Potency [16] | Potency [4] | Potency [5] | outcome [17] | outcome [6] | outcome [7] | outcome [8] | outcome [9] | outcome [10] | outcome [11] | outcome [12] | outcome [13] | outcome [14]

O=S(=O)(c1ccc(Cl)cc1)c1ccc(Cl)cc1
inactive: activity change, negative = cytotoxicity [15] -29.1% | Potency [2] | Potency [3] | Potency [16] | Potency [4] | Potency [5] | outcome [17] | outcome [6] | outcome [7] | outcome [8] | outcome [9] | outcome [10] | outcome [11] | outcome [12] | outcome [13] | outcome [14]
